This is part of a sample that, as a whole, favours compounds with a hit. Of some 83,000 tested, about 20% had one in any assay.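 Plates (96-well) were seeded with cells, treated with compound at one concentration, and incubated for 48 hours before percent growth was determined.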 Calls of active or inactive are those of the source. The calls were made as follows: active = growth percent below 10; inactive = the rest.
Tests used:
Experiment in all cases: NCI-60 one-dose screen, 48 h (100 = growth as untreated, 0 = no growth, -100 = all killed)
Conditions in all cases: 10 µM unless noted
NCI-H23 lung = system: NCI-H23 lung
NCI-H226 lung = system: NCI-H226 lung
NCI-H322M lung = system: NCI-H322M lung
HOP-62 NSCLC = system: HOP-62 NSCLC
NCI-H460 lung = system: NCI-H460 lung
HOP-92 NSCLC = system: HOP-92 NSCLC
NCI-H522 lung = system: NCI-H522 lung
A549/ATCC NSCLC = system: A549/ATCC NSCLC
786-0 renal = system: 786-0 renal
COLO 205 colon = system: COLO 205 colon

Measured: growth

O=C(Nc1cccc([N+](=O)[O-])c1)Nc1cccc([N+](=O)[O-])c1
inactive: NCI-H23 lung 28.3% | NCI-H226 lung 53% | NCI-H322M lung 68% | HOP-62 NSCLC 88.2% | NCI-H460 lung 35.2% | NCI-H522 lung 10.1% | A549/ATCC NSCLC 60.5% | 786-0 renal 71.7% | COLO 205 colon 59.1%
active: HOP-92 NSCLC 2.97%

C[C@H]1C=C(C[C@@H](O)CC#CC#CCCCCC[C@@H](O)[C@H]2CCC(=O)O2)C(=O)O1
inactive: NCI-H23 lung 99.9% | NCI-H226 lung 98.6% | NCI-H322M lung 114% | HOP-62 NSCLC 94.5% | NCI-H460 lung 118% | HOP-92 NSCLC 99.9% | NCI-H522 lung 78.7% | A549/ATCC NSCLC 111% | 786-0 renal 190% | COLO 205 colon 115%

Cc1cccc[n+]1CCC[n+]1ccccc1C
inactive: NCI-H23 lung 99.8% | NCI-H226 lung 98.4% | NCI-H322M lung 109% | HOP-62 NSCLC 84.9% | NCI-H460 lung 106% | HOP-92 NSCLC 86% | NCI-H522 lung 88.1% | A549/ATCC NSCLC 95.7% | 786-0 renal 84.2% | COLO 205 colon 91.1%

CC(=O)Cc1cccnc1
inactive: NCI-H23 lung 96.5% | NCI-H226 lung 95.4% | NCI-H322M lung 102% | HOP-62 NSCLC 108% | NCI-H460 lung 105% | HOP-92 NSCLC 102% | NCI-H522 lung 96.3% | A549/ATCC NSCLC 101% | 786-0 renal 103% | COLO 205 colon 115%

O=C(Nc1ccc(F)cc1)Nc1ccc(Br)c(C(F)(F)F)c1
inactive: NCI-H322M lung 22% | HOP-62 NSCLC 23.2% | A549/ATCC NSCLC 10.2% | 786-0 renal 13.6%
active: NCI-H23 lung -7.43% | NCI-H226 lung -6.87% | NCI-H460 lung 4.62% | HOP-92 NSCLC -13.3% | NCI-H522 lung -16.9% | COLO 205 colon -27.3%

CCC(CC(C)C)Nc1ccc(NC(CC)CC(C)C)cc1 (stereo not given)
inactive: NCI-H23 lung 77.7% | NCI-H226 lung 76.5% | NCI-H322M lung 107% | HOP-62 NSCLC 105% | NCI-H460 lung 94.5% | NCI-H522 lung 14.6% | A549/ATCC NSCLC 89.2% | 786-0 renal 93.1% | COLO 205 colon 76.9%
active: HOP-92 NSCLC -13.1%

c1cncc(-c2nc3ccccc3[nH]2)c1
inactive: NCI-H23 lung 84.4% | NCI-H226 lung 92.7% | NCI-H322M lung 101% | HOP-62 NSCLC 83.2% | NCI-H460 lung 105% | HOP-92 NSCLC 103% | NCI-H522 lung 99.8% | A549/ATCC NSCLC 93.9% | 786-0 renal 107% | COLO 205 colon 89.1%

O=C1c2ccccc2OC=C(c2ccccc2)N1CCCCN1CCCCC1
active: COLO 205 colon -33.6%
inactive: NCI-H23 lung 67.2% | NCI-H226 lung 84.3% | NCI-H322M lung 91.2% | HOP-62 NSCLC 38.1% | NCI-H460 lung 46.7% | HOP-92 NSCLC 40.2% | NCI-H522 lung 25% | A549/ATCC NSCLC 46.8% | 786-0 renal 95.4%

CC(NCCC(c1ccccc1)c1ccccc1)c1ccccc1 (stereo not given)
active: COLO 205 colon -54.9%
inactive: NCI-H23 lung 82% | NCI-H226 lung 87.6% | NCI-H322M lung 69.8% | HOP-62 NSCLC 97.8% | NCI-H460 lung 11.6% | HOP-92 NSCLC 43.3% | NCI-H522 lung 74.8% | A549/ATCC NSCLC 80.7% | 786-0 renal 73.4%

CC(C)CNCC(O)COc1ccc(C(C)(C)c2ccc(OCC(O)CNCC(C)C)cc2)cc1 (stereo not given)
inactive: NCI-H23 lung 84.4% | NCI-H226 lung 88.2% | NCI-H322M lung 81.3% | HOP-62 NSCLC 64.3% | HOP-92 NSCLC 20.2% | NCI-H522 lung 26.4% | A549/ATCC NSCLC 37.5% | 786-0 renal 26.1%
active: NCI-H460 lung -22.2% | COLO 205 colon -65.8%

CN1CCN(C(=O)/C=C/c2ccc([N+](=O)[O-])o2)CC1
active: NCI-H522 lung 4.39%
inactive: NCI-H23 lung 98.1% | NCI-H226 lung 110% | NCI-H322M lung 111% | HOP-62 NSCLC 134% | NCI-H460 lung 91% | HOP-92 NSCLC 85.9% | A549/ATCC NSCLC 53.8% | 786-0 renal 110% | COLO 205 colon 76.2%

COc1ccc(C(=O)NC(=O)Nc2ccc3c(c2)NC(=O)/C3=C\c2[nH]c(C)c(C(=O)O)c2C)c(F)c1
inactive: NCI-H23 lung 48.9% | NCI-H226 lung 67.1% | NCI-H322M lung 45% | HOP-62 NSCLC 64.9% | NCI-H460 lung 69.8% | HOP-92 NSCLC 63.9% | NCI-H522 lung 37.8% | A549/ATCC NSCLC 47.6% | 786-0 renal 35% | COLO 205 colon 88.6%

Cc1ccc(=O)n(-c2ccc(Br)cc2F)c1
inactive: NCI-H23 lung 98.4% | NCI-H226 lung 85.4% | NCI-H322M lung 102% | HOP-62 NSCLC 94% | NCI-H460 lung 110% | HOP-92 NSCLC 77.3% | NCI-H522 lung 104% | A549/ATCC NSCLC 98.7% | 786-0 renal 99.5% | COLO 205 colon 110%

COc1cc(/C=C/C(=O)c2c(C)n([O-])c3cc(C)c(C)cc3[n+]2=O)cc(OC)c1OC
inactive: NCI-H23 lung 72.7% | NCI-H226 lung 82.8% | NCI-H322M lung 67.6% | HOP-62 NSCLC 74.6% | NCI-H460 lung 35.4% | HOP-92 NSCLC 41.5% | NCI-H522 lung 33.6% | A549/ATCC NSCLC 65.9% | 786-0 renal 23.1% | COLO 205 colon 70.1%

Cc1[nH]c2ccc(F)cc2c1CCNC(=O)C1CCN(C(=O)c2ccc(-c3ccccc3)cc2)CC1
inactive: NCI-H23 lung 45.5% | NCI-H226 lung 57.3% | NCI-H322M lung 87% | HOP-62 NSCLC 64.4% | NCI-H460 lung 51% | HOP-92 NSCLC 70.6% | NCI-H522 lung 41.6% | A549/ATCC NSCLC 39.1% | 786-0 renal 63.3% | COLO 205 colon 36.7%

Cc1c(C(C)(C)C)cc(C(C)(C)C)c2c1CN(C)CO2
inactive: NCI-H23 lung 102% | NCI-H226 lung 111% | NCI-H322M lung 105% | HOP-62 NSCLC 103% | NCI-H460 lung 123% | HOP-92 NSCLC 112% | NCI-H522 lung 93.4% | A549/ATCC NSCLC 111% | 786-0 renal 105% | COLO 205 colon 105%

COc1ccc(/C=C/C(=O)c2ccc(Oc3ncnc4ccccc34)cc2)cc1OC
inactive: NCI-H23 lung 81.9% | NCI-H226 lung 80.2% | NCI-H322M lung 76.1% | HOP-62 NSCLC 87.7% | NCI-H460 lung 88.4% | HOP-92 NSCLC 84.6% | NCI-H522 lung 53.5% | A549/ATCC NSCLC 59.2% | 786-0 renal 82.4% | COLO 205 colon 85.4%

CC(Cl)(CCl)CS(=O)(=O)c1ccc(Cl)cc1 (stereo not given)
inactive: NCI-H23 lung 101% | NCI-H226 lung 92.6% | NCI-H322M lung 100% | HOP-62 NSCLC 94.8% | NCI-H460 lung 107% | HOP-92 NSCLC 90% | NCI-H522 lung 92.9% | A549/ATCC NSCLC 88.9% | 786-0 renal 102% | COLO 205 colon 106%

CC1(C)CC(=O)C2=C(C1)OC1=C(C(=O)CC(C)(C)C1)C2c1ccc(OCc2cn(-c3ccc(F)cc3F)nn2)cc1
inactive: NCI-H23 lung 102% | NCI-H226 lung 88.9% | NCI-H322M lung 105% | HOP-62 NSCLC 116% | NCI-H460 lung 100% | HOP-92 NSCLC 107% | NCI-H522 lung 77% | A549/ATCC NSCLC 84.3% | 786-0 renal 120% | COLO 205 colon 101%

Nc1nc(=S)ss1
inactive: NCI-H23 lung 98.7% | NCI-H226 lung 103% | NCI-H322M lung 100% | HOP-62 NSCLC 97.3% | NCI-H460 lung 110% | HOP-92 NSCLC 98.7% | NCI-H522 lung 94.2% | A549/ATCC NSCLC 97.5% | 786-0 renal 107% | COLO 205 colon 112%

CCN1CCN(Cc2ccc(NC(=O)Nc3cccc(-n4ccc5c(NC(=O)c6ccccc6)nccc54)c3)cc2C(F)(F)F)CC1
inactive: NCI-H23 lung 92.4% | NCI-H226 lung 99.5% | NCI-H322M lung 101% | HOP-62 NSCLC 72.6% | NCI-H460 lung 96.3% | HOP-92 NSCLC 60.5% | NCI-H522 lung 45.6% | A549/ATCC NSCLC 86.9% | 786-0 renal 108% | COLO 205 colon 65.7%

C=C1C(=O)O[C@H]2[C@H]1CC/C(C(=O)Nc1ccc(OC)c(C(N)=O)c1O)=C\CC[C@@]1(C)O[C@@H]21
active: NCI-H522 lung 5.78%
inactive: NCI-H23 lung 73.4% | NCI-H226 lung 61.3% | NCI-H322M lung 108% | HOP-62 NSCLC 85.1% | NCI-H460 lung 92% | HOP-92 NSCLC 26.4% | A549/ATCC NSCLC 77.8% | 786-0 renal 43.1% | COLO 205 colon 10.7%

O=C1COc2ccccc2C(=O)N1CCCCN1CCCCC1
inactive: NCI-H23 lung 94% | NCI-H226 lung 93% | NCI-H322M lung 104% | HOP-62 NSCLC 78.2% | NCI-H460 lung 104% | HOP-92 NSCLC 61.5% | NCI-H522 lung 71.5% | A549/ATCC NSCLC 96.4% | 786-0 renal 82.4% | COLO 205 colon 87.6%

S=c1ssnc1-c1ccccn1
inactive: NCI-H23 lung 44.5% | NCI-H226 lung 61.4% | NCI-H322M lung 66.5% | HOP-62 NSCLC 47.7% | A549/ATCC NSCLC 57.7% | 786-0 renal 18.1% | COLO 205 colon 43%
active: NCI-H460 lung 6.05% | HOP-92 NSCLC -4.36% | NCI-H522 lung -29.3%

O=C1C(SCCO)=C(SCCO)C(=O)N1c1ccc(-c2ccccc2)cc1
inactive: NCI-H23 lung 88.9% | NCI-H226 lung 74.9% | NCI-H322M lung 124% | HOP-62 NSCLC 91.5% | NCI-H460 lung 108% | HOP-92 NSCLC 39.9% | A549/ATCC NSCLC 105% | 786-0 renal 82.3%
active: NCI-H522 lung -61.3% | COLO 205 colon -56.5%

O=C(CSc1nnc(-c2ccccc2)o1)Nc1ccc(C(=O)/C=C/c2ccccc2)cc1
inactive: NCI-H23 lung 77.6% | NCI-H226 lung 85.4% | NCI-H322M lung 71.1% | HOP-62 NSCLC 72.4% | NCI-H460 lung 48.4% | HOP-92 NSCLC 60.6% | NCI-H522 lung 65.2% | A549/ATCC NSCLC 60.3% | 786-0 renal 84.8% | COLO 205 colon 79.2%

CC(C)CNCC(=O)Nc1ccc(Cc2ccc(NC(=O)CNCC(C)C)cc2)cc1
inactive: NCI-H23 lung 84% | NCI-H226 lung 68.6% | NCI-H322M lung 78.2% | HOP-62 NSCLC 59.1% | NCI-H460 lung 43.1% | HOP-92 NSCLC 38.4% | NCI-H522 lung 48.3% | A549/ATCC NSCLC 65% | 786-0 renal 42.8% | COLO 205 colon 53.8%

COc1cc(Nc2ncccc2C(=O)Nc2nc3ccc(F)cc3s2)cc(OC)c1OC
inactive: NCI-H23 lung 55.8% | NCI-H226 lung 57.2% | NCI-H322M lung 90.8% | HOP-62 NSCLC 40.9% | NCI-H460 lung 74.1% | HOP-92 NSCLC 45.1% | NCI-H522 lung 50.6% | A549/ATCC NSCLC 65.6% | 786-0 renal 22.9% | COLO 205 colon 118%
